Screen size: about 290,000 compounds; about 3,000 (1%) were called active. The sample as a whole holds a higher share of actives than the screen did. A number with no mark means an inactive call. Cut-off read from the data, not from the text of the source: active = inhibition mostly above about 36% (no sharp cut-off); inactive = mostly below about 34%.

This assay can be described thus: inhibition of NOD1-driven NF-kB reporter – cell-based, luminescence, uHTS, primary screen (AID 1578).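 Note: HEK-293T reporter cells stimulated with the NOD1 agonist gamma-tri-DAP.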 The following applies: NOD1-driven NF-kB luciferase reporter cells, at 4 µM, active compounds read high. In general terms: A reporter such as luciferase makes a cellular process visible.
As usually defined, the inhibition is the relative decrease from the control value, in per cent. In the case of `O=C(C1=C(O)C(=O)N(c2nccs2)C1c1ccccc1)c1cc2ccccc2o1` (centres undefined), the inhibition is -8.9%.
Take `Cc1noc(C)c1S(=O)(=O)N1CCCC(C(=O)NCCc2ccccc2)C1` (centres undefined): the inhibition was -28.4%.
In the case of `CCN1CCN(Cc2ccc(NC(=O)c3ccc(C)c(NC(=O)c4cc(-c5ccc(Br)cc5)n[nH]4)c3)cc2C(F)(F)F)CC1`, the inhibition was -4.1%.
As for `O=C(O)c1ccc(Cl)cc1NC(=O)C1CCCO1` (centres undefined), the inhibition was -22%.
To `CCCCCCc1cc2cc(C(=O)Nc3cccc(OC)c3)c(=O)oc2cc1O` belongs 59.9%.
Turning to `COc1ccc(CCNC(=O)C2CCN(S(=O)(=O)c3ccc(OC)cc3)CC2)cc1`, the inhibition is 17.9%.
As to `COc1ccccc1NC(=O)Nc1ccc2c(c1)nc(C)n2C`, the inhibition was -28.8%.
The value for `Cc1ccc(-n2ncc3c(SCc4cccnc4)ncnc32)c(C)c1` was 1.6%; that for `Cc1ccc(-n2c(SCC(=O)N3CCCCC3)nc(O)c(Cc3ccccc3)c2=O)cc1` was -18.9%; that for `O=C(CCCn1c(=S)[nH]c2cc3c(cc2c1=O)OCO3)N1CCN(c2ccccc2)CC1` was -1%.
Take `CC(C)c1nnc(NC(=O)c2ccc3c(c2)OCO3)s1`: the inhibition was 62.9% (active).
`O=C(Nc1nccs1)c1ccc(N2CCOCC2)c([N+](=O)[O-])c1`: the inhibition was -45.2%.
The value for `COC(=O)C1=C(C)NC(C)=C(C(=O)OC)C1c1ccco1` was -5.8%; that for `Cc1ccc(/C=C2\SC(=S)N(CCC(=O)NNC(=O)c3ccccc3O)C2=O)cc1` was -24.7%.
Consider `O=C1[C@H]2[C@@H](c3ccc(Cl)cc3)N3C(=O)N(c4cccc(Br)c4)C(=O)[C@@]3(Cc3ccc(Cl)cc3)[C@H]2C(=O)N1C1CCCCC1`, for which the inhibition was 45.6% (active).
With `COc1ccc(OCC(=O)NNc2c3ccccc3nc3ccccc23)cc1`, the inhibition is 76.7% (active).
On to `CCOc1ccc(S(=O)(=O)Nc2cc(F)ccc2F)c2cccnc12`, for which the inhibition was -15.4%.
Regarding `Cc1ccccc1NC(=O)CSc1ccc(-c2cccnc2)nn1`, the inhibition was -33.1%.
The value for `COCCN=C1NN=C(c2cc(C)n(CC3CCCO3)c2C)CS1` (centres undefined) was 9.1%.
Consider `Cc1sc2ncnc(SCC(=O)Nc3nc(-c4ccc(F)c(F)c4)cs3)c2c1C`, for which the inhibition was -40.3%.
The value for `Cc1cc(=O)[nH]c(N=N/C(=N/Nc2ccc(O)cc2)c2ccccc2)n1` was 105% (active).
With `CCN1CCN(CC(=O)Nc2ccc(C)cc2C)C(=O)C1=O`, the inhibition is 29.5%.
For `Cn1ncc(N=Cc2ccccc2)c1C(N)=O`, the inhibition was -13.3%.
The value for `O=C(c1c[nH]c2ccccc12)C(Cl)c1ccccc1` (centres undefined) was 96.9% (active); that for `O=CNCc1nc2ccccc2n1CCCc1ccccc1` was -1.8%.
With `C/C(=N\Nc1ccc(S(=O)(=O)N2CCOCC2)cc1[N+](=O)[O-])C(C)C`, the inhibition was -8.2%.
To `CCN1C(=O)/C(=C/N(C(C)=O)c2ccccc2)N(c2ccccc2)C1=S` belongs 11.4%; to `Nc1ccc(Oc2ccc(Br)cc2)cc1`, -35.5%.
For `N#C/C(=C(/O)COC(=O)Cc1c[nH]c2ccccc12)c1nc2ccccc2[nH]1`, the inhibition was -14.1%.
The value for `CCOC(=O)C(C)n1nc(-c2ccccc2)c2ccccc2c1=O` (centres undefined) was 36.3% (active); that for `O=C1N/C(=N/S(=O)(=O)c2ccccc2)S/C1=C/c1cccnc1` was -12.1%; that for `O=C(CCN1C(=O)[C@@H]2Cc3ccccc3CN2C1=O)NCc1ccc(Cl)cc1` was -7.8%.
To `COc1ccc(C(=O)Nn2c(SCC(=O)NCc3ccccc3)nc3ccccc3c2=O)cc1` belongs 18.4%.
To `COc1cccc(NC(=O)CC(=O)c2ccc([N+](=O)[O-])cc2)c1` belongs -3.4%.
Regarding `O=C(CN1C(=O)COc2ccccc21)NCCN1CCOCC1`, the inhibition is -38%.
The value for `COc1cc(/C=C2/SC(=S)N(CC(=O)NC(C)(C)C)C2=O)cc(OC)c1OC` was 2.3%; that for `CCOC(=O)c1c(NC(=O)CSc2nnc(C)c(=O)[nH]2)sc(C)c1-c1ccc(C)cc1` was 43.1% (active).
To `O=C(c1cccc([N+](=O)[O-])c1)c1ccccn1` belongs -6.3%.
The value for `COCCOC(=O)C1=C(C)Nc2cc(=O)[nH]c(=O)n2C1c1cccc([N+](=O)[O-])c1` (centres undefined) was 5%.
`COc1ccc(C(=O)NCc2nnc(SCC(=O)N3CCCCC3)o2)cc1OC`: the inhibition is 8.1%.
To `COc1cccc2c1-c1c(O)cccc1C2=O` belongs -18.2%.
Consider `C[C@]12CC(O)C3C(CCC4=CC(=O)CC[C@@]43C)C1CCC2c1csc(-c2ccccc2)n1` (some centres undefined), for which the inhibition is 15.3%.
For `CCC(=O)c1ccc(OCC(=O)NC2(C#N)CCCCC2)cc1`, the inhibition was -14.9%.
The value for `O=C(O)CSCC(=O)N1CCc2c([nH]c3ccccc23)C1C(F)(F)F` (centres undefined) was -8.5%; that for `CCNC(=O)Cc1c(OC)ccc2cc(Br)ccc12` was -58.1%; that for `Cc1ccc(C(=O)O/N=C(\N)c2ccccn2)cc1` was 11.3%.
Regarding `O=C(O)c1ccc(Nc2nc3ccccc3nc2NS(=O)(=O)c2cccs2)cc1`, the inhibition was -3.1%.
For `CCCN1C(=O)/C(=C/c2c(N3CCNC(=O)C3CC(=O)OC)nc3c(C)cccn3c2=O)SC1=S` (centres undefined), the inhibition was 6.9%.
On to `CCOC(=O)C1=C(C)N=C2c3ccccc3C(=O)C2C1c1ccc(C)cc1` (centres undefined), for which the inhibition was 44.1%.
To `CCCc1nnc(NC(=O)Cn2c(=O)oc3cc(Br)ccc32)s1` belongs -17.9%.
To `COC(=O)CN1C(=S)N(Cc2ccccc2)C(=O)C1CC(=O)Nc1ccc(Br)cc1` (centres undefined) belongs 28.8%; to `CO/N=C/c1ccc(N2CCCC2)c([N+](=O)[O-])c1`, -21.4%.
The value for `CCC(=O)Nc1cc2nn(-c3ccc(C)cc3)nc2cc1C` was 58.2% (active); that for `CC(Sc1nnc(CC(=O)Nc2ccccc2F)n1C)C(=O)Nc1nccs1` (centres undefined) was -32.4%.
With `NC(=S)NNc1ccnc2cc(Cl)ccc12`, the inhibition was -8.6%.
For the compound `CN1CCN(C(=O)c2ccc(CSc3ccc(Cl)cc3)cc2)CC1`, the inhibition was -13.5%.
To `CC(C)[C@H](N)c1nnc(SCc2ccc(Cl)cc2)o1` belongs -4.6%.
Turning to `CC(C)CCN1CCN(Cc2cccc3nonc23)CC1CCO` (centres undefined), the inhibition was -23.9%.
Regarding `Cc1n[nH]c(C)c1CCNCc1ccc(OCC(O)CN2CCCCC2)cc1` (centres undefined), the inhibition was -21.7%.
The value for `COC(=O)c1cccc(N(C(=O)c2cnccn2)C(C(=O)NCc2ccccc2)c2ccco2)c1` (centres undefined) was -29.2%; that for `CCOC(=O)c1nn(-c2ccccc2)c2nnc(Cc3ccccc3)c(=O)n12` was 45.2%; that for `CCc1nnc(NC(=O)CCC(=O)N2CCC(Cc3ccccc3)CC2)s1` was -19.4%.
Take `CC(C)CCN1C(=O)c2ccccc2C1C(=O)NCc1cccnc1` (centres undefined): the inhibition is 7.5%.
With `COc1ccc(S(=O)(=O)Nc2c(NC3CCCCC3)c3ccccc3oc2=O)cc1OC`, the inhibition was -7.5%.
To `Cc1ccc(NC(=O)c2cc3ccccc3oc2=O)cc1S(=O)(=O)N(C)C` belongs 98.1% (active); to `CNc1ccn(C2CCCO2)c(=O)n1` (centres undefined), 1.2%.
The value for `CCCCOc1cccc(C(=O)NC(=S)Nc2cccc(NC(=O)c3ccccc3Cl)c2)c1` was -15.9%; that for `Cc1c(O)ccc2c(CC(=O)N[C@@H](Cc3c[nH]c4ccccc34)C(=O)O)cc(=O)oc12` was -0.1%.
To `CCOC(=O)/C(C#N)=C/c1c(N2CCCCCC2)nc2ccccn2c1=O` belongs 0.9%.
As to `CCSc1nnc(NC(=O)c2cc(C)on2)s1`, the inhibition is -22.4%.
To `CCn1c(Cc2ccc(OC)cc2)nnc1SCc1nc2ccccc2c(=O)[nH]1` belongs -38.1%; to `Cc1cc(C)c2c(N)c(C(=O)c3ccccc3)oc2n1`, 2%; to `O=C(O)Cc1cc(I)c(Oc2ccc(O)c(I)c2)c(I)c1`, -16.4%.
The value for `Cc1nn(-c2ccccc2)c2c1P(=O)(O)/C(=C1\N(C)c3ccccc3C1(C)C)C=N2` was -9%; that for `Cc1ccc(C)c(OCC(O)CNC2CCCC2)c1` (centres undefined) was -40.4%; that for `O=C(OCc1nc2ccccc2s1)c1ccc([N+](=O)[O-])o1` was -43.7%.
On to `Cc1ccc(S(=O)(=O)NC(C)(C)CSc2ncccn2)cc1`, for which the inhibition is -3.5%.
Take `COC(=O)c1cc2sc(Cl)cc2n1CC(=O)Nc1cccc(SC)c1`: the inhibition was 1.3%.
For `CN(C)c1ccc(C(=O)Nc2nc3c(s2)CCCC3)cc1`, the inhibition is 25.6%.
The value for `O=C(O)CSc1cc(NS(=O)(=O)c2ccc(Br)cc2)c2ccccc2c1O` was 5.8%.
To `Cc1ccc2nc(-c3ccc(O)c(O)c3)cn2c1` belongs -18.6%; to `CCCc1nc2ccccc2c(C(=O)OCC(=O)Nc2cccc(S(=O)(=O)N3CCOCC3)c2)c1CC`, 25.8%; to `COc1ccc(-n2c(SCC(=O)Nc3ncc(Cl)cc3Cl)nc3ccccc32)cc1`, 58.9% (active).
To `Cc1ccc(C(=O)Nc2ccc(-c3csc(C)n3)cc2)cc1` belongs -53.9%; to `O=C(Nc1ccccc1)C1(c2ccccc2)CC1(Cl)Cl` (centres undefined), -28.2%.
Consider `CC1=NNC(=O)/C1=C\c1cn(-c2ccccc2)nc1-c1ccc(Cl)cc1`, for which the inhibition is -47.4%.
To `Cc1ccccc1CC(=O)NC1CCCc2ccccc21` (centres undefined) belongs 58.1%; to `CN(C)C(CNc1ncnc2sccc12)c1ccccc1` (centres undefined), 4%; to `CC(=O)c1ccc(NCC2COc3ccccc3O2)c([N+](=O)[O-])c1` (centres undefined), -11.7%.
On to `CCCCOc1ccc(/C=C/C(=O)Nc2ccc([N+](=O)[O-])cc2C)cc1`, for which the inhibition is -22.5%.
As for `Cc1ccc(S(=O)(=O)NC(Cc2ccccc2)C(=O)O)cc1` (centres undefined), the inhibition was -30.6%.
Take `COc1cc([N+](=O)[O-])ccc1NC(=S)NNC(=O)c1ccc2c(c1)OCO2`: the inhibition was 15.2%.
The value for `Cc1ccc2occ(/C=N/NC(=O)c3ccccc3Br)c(=O)c2c1` was 29.9%; that for `Cc1c(/C=N/NC(=O)c2cccnc2)c2ccccc2n1Cc1ccccc1` was 38.8% (active).

The values above are taken from PubChem BioAssay AID1578 (Sanford-Burnham Center for Chemical Genomics, 2009).
